Measurements from PubChem BioAssay (NCI).
The panel holds about 83,000 compounds, 20% with a hit somewhere; the sample as a whole holds those more often.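 48-hour exposure, single concentration, 96-well plates; percent growth endpoint where 0 means no net growth. Active: below 10.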 Activity calls are given as the source filed them.

The molecules below were run on LOX IMVI melanoma (assay: NCI-60 one-dose screen, 48 h (100 = growth as untreated, 0 = no growth, -100 = all killed)). Conditions: 10 µM unless noted.
For `NS(=O)(=O)c1ccc(Nc2nc(N/N=C/c3c[nH]c4ccccc34)nc(Nc3ccccc3)n2)cc1`, the growth was -10.6% (active). In the case of `CCc1cccc2c3c(sc12)C(c1ccc(OC)cc1)C(C#N)=C(/N=C/c1ccc(Cl)cc1)O3` (stereo not drawn), the growth is reported as 38% (inactive). `Cn1ccnc1C(=O)/C=C/c1ccc(CNC(=O)c2ccc(F)cc2)cc1` was tested, and the growth was -1.32% (active). `N#Cc1cccc(NC(=O)c2cc(-c3ccc(F)cc3F)ccc2O)c1` was tested, and the growth was 1.22% (active). `O=S(=O)(NCCCNc1nccc(-c2[nH]c(-c3ccccc3)nc2-c2ccc(Cl)c(O)c2)n1)c1cccc2ccccc12` was tested, and the growth was 19.8% (inactive). In the case of `CC1(C)[C@@H](O)CC[C@]2(C)[C@H]3CC[C@@H]4[C@H]5[C@H](C(=O)/C=C\c6ccncc6)CC[C@]5(O)CC[C@@]4(C)[C@]3(C)CC[C@@H]12`, the growth is reported as 5.63% (active). `CS(=O)(=O)Nc1cc(-c2ccc3ncc(C#N)c(N[C@H](CO)c4ccccc4)c3c2)cnc1Cl` was tested, and the growth was 26.9% (inactive). With `O=C(CSc1nc2ccccc2c(=O)n1-c1ccccc1)Nc1ccc(-c2nc3ccc([N+](=O)[O-])cc3[nH]2)cc1` the growth was 37.8% (inactive). For `Oc1cccc2ccc(-c3nnc(SCc4ccc(O)c5ncccc45)n3-c3ccccc3)nc12`, the growth was 5.48% (active). With `C=CCn1c(SCC(=O)Nc2ccc(C(=O)/C=C/c3ccc(C)cc3)cc2)nnc1-c1c[nH]c2ccccc12` the growth was 20.9% (inactive). With `C[C@@H](Nc1c(C#N)cnc2ccc(-c3cnc(Cl)c(NS(C)(=O)=O)c3)cc12)c1ccccc1` the growth was -24.6% (active). With `CCN(CC)c1ccc(NC2=C(Cl)C(=O)c3nc(C)ccc3C2=O)cc1` the growth was -71.6% (active). With `C#Cc1nc(C(=O)NCCC(=O)Nc2ccc(NC(=O)c3ccc(/C=C/C(=O)c4nccn4C)cc3)cc2)cs1` the growth was -90.1% (active). For `CCN(CC)CCn1c2ccc(O)cc2c2sc3cc(OC)ccc3c(=O)c21`, the growth was -86% (active). `CC1(C)CC[C@]2(C(=O)N3CCOCC3)CC[C@]3(C)C(=CC[C@@H]4[C@@]5(C)C/C(=C/c6ccccn6)C(=O)C(C)(C)[C@@H]5CC[C@]43C)[C@@H]2C1` was tested, and the growth was 55.9% (inactive). `Cc1nc(-c2ccccc2O)ccc1C(=O)N=Nc1c(O)[nH]c2ccc(Br)cc12` was tested, and the growth was 107% (inactive). For `O=C(CCn1c[n+](CC(=O)c2ccc(-c3ccccc3)cc2)c2ccccc21)Nc1cccc2cccnc12`, the growth was 57.9% (inactive). `COC(=O)c1[nH]nc2c1C1(C(=O)c3cccc4cccc1c34)C(C#N)=C(N)O2` (stereo not drawn) was tested, and the growth was 97.7% (inactive). In the case of `N=c1c2cc(-c3ccccc3)oc2ncn1/N=C/c1ccc(Cl)cc1`, the growth is reported as 63.3% (inactive). In the case of `Cc1ccc(-n2c(/C=C3\C(=O)Nc4ccccc43)ccc2CO)cc1`, the growth is reported as 62.5% (inactive). `CC(=O)N(C)C1CCc2c(sc(NC(=O)c3ccc(C(C)(C)C)cc3)c2C(N)=O)C1` (stereo not drawn) was tested, and the growth was 29.5% (inactive). `CC1(C)[C@@H](O)CC[C@]2(C)[C@H]3CC[C@@H]4[C@H]5[C@H](C(=O)/C=C\c6ccc([N+](=O)[O-])cc6)CC[C@]5(O)CC[C@@]4(C)[C@]3(C)CC[C@@H]12` was tested, and the growth was -7.58% (active). With `Cc1ccc(NC(=O)CNc2cc(C(N)=O)cc(F)c2C)c(Cl)c1` the growth was 94.1% (inactive). In the case of `COc1ccc(N2CCN(C3=C(Cl)C(=O)C(C)=C(C)C3=O)CC2)cc1`, the growth is reported as 91.4% (inactive). With `CN1CCN(c2ccc(/C=N/Nc3nc4ccccc4c(=O)n3-c3ccccc3)cc2)CC1` the growth was 122% (inactive). With `COc1cc(-c2nc3sccn3c2-c2ccnc(S(C)(=O)=O)n2)ccc1F` the growth was 102% (inactive). For `Cc1ccc2c(c1)Oc1nc(N)c(C#N)c(N)c1C2Sc1ccc(F)cc1` (stereo not drawn), the growth was -93.1% (active). For `CCCn1cnc2c(c1=N)C(c1ccc(F)cc1)c1sc3c(C)cccc3c1O2` (stereo not drawn), the growth was 28.8% (inactive). In the case of `COc1ccc(Cn2cc3c(c2-c2cc(OC)c(OC)c(OC)c2)CCc2c(CN4CCCC4)noc2-3)cc1`, the growth is reported as 34.6% (inactive). For `CC1=N[C@@H]2CN(C(=O)OC(C)(C)C)C[C@@H]2n2c1cc1ccccc1c2=O`, the growth was 98.2% (inactive). With `COc1cc(OC)cc(C(=O)Nc2cccc(C#Cc3cccc4[nH]nc(N)c34)c2)c1` the growth was 31.9% (inactive). `COc1ccccc1-n1cc(C#N)c(N)c1C(=O)c1ccc(Br)cc1` was tested, and the growth was 66.2% (inactive). `CS(=O)(=O)Nc1cc(-c2ccc3ncc(C#N)c(NCc4cccc(F)c4)c3c2)cnc1Cl` was tested, and the growth was -55% (active).
